Screens (PubChem BioAssay)
HPGD inh: inhibitors of human 15-hydroxyprostaglandin dehydrogenase (HPGD) | P15428 | purified HPGD, NADH fluorescence kinetic, PGE2 substrate | Potency, µM, inactives show at the highest dose activity change, negative = inhibition, most hits filed as inhibitors | actives 4.3% (n = 150,000) | AID 894; active = well fitted inhibition curve with a large enough effect, not every such curve was filed as active; inconclusive = small, poorly fitted or top-dose-only effect, or another doubt; inactive = no such curve, though single readings can be large or run the other way
Target sequence (P15428 whole entry, looked up): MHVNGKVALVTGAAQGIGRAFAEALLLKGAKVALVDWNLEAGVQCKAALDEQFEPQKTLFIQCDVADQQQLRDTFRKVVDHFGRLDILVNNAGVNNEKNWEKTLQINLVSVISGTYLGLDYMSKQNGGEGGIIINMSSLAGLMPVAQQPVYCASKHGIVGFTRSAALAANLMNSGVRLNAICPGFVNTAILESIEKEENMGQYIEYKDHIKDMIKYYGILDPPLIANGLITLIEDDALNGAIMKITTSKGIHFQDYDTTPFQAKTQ
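20 nM HPGD preincubated 15 min at room temperature with compound in 50 mM Tris-HCl pH 8, 0.01% Tween 20. Started with 1 mM NAD+ and 30 uM prostaglandin E2; NADH fluorescence (360/450 nm) read 5 times over 30-s intervals, last minus first.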
ALDH1A1 block: ALDH1A1 (human) enzyme inhibition | Potency, µM (doses to about 75.3 µM), for the others: at the highest dose activity, negative = inhibition, actives largely listed as inhibitors | P00352 | actives 7.3% (n = 220,000) | AID 1030 | Purified ALDH1A1, NADH fluorescence, propionaldehyde substrate; active = well fitted inhibition curve with a large enough effect, not every such curve was filed as active; inconclusive = small, poorly fitted or top-dose-only effect, or another doubt; inactive = no such curve, though single readings can be large or run the other way;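 also: plate controls were no enzyme wells and a reference inhibitor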
Target sequence (P00352 whole entry, looked up): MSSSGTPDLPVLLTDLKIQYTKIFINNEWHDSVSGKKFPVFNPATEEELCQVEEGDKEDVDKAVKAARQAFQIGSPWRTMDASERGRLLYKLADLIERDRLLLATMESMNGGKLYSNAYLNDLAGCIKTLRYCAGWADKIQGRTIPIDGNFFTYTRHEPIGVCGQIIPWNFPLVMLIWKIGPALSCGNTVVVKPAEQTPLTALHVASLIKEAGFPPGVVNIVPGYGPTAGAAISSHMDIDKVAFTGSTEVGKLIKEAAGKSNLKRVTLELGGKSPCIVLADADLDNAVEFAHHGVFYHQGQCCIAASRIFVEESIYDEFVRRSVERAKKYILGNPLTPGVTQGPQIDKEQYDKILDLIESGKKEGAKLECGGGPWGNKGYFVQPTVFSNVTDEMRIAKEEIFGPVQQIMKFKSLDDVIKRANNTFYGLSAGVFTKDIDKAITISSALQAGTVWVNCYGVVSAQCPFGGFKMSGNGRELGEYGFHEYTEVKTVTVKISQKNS
Luc counter: blocks Kinase-Glo luciferase, a counter-screen artifact. Q27757. Kinase-Glo luciferase, ATP luminescence, 8 min. Potency, µM (series often up to 38.3 µM), inactives show at the top dose activity change, negative = inhibition, hits mostly inhibitors. actives 0.28% (n = 200,000); also: nearly all actives have a fitted effect of over 60% in size
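Compound is pinned into ATP-containing buffer (10 uM ATP, imidazole pH 7.2, 7 mM MgCl2). Kinase-Glo luciferase reagent is then added. Light output is recorded following an 8-min room-temperature incubation.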
LMNA splice mod: changes lamin A minigene splicing in HeLa cells. Potency, µM (series often up to 46.1 µM), for inactives: at the top dose ratio change, negative = inhibition, hits mostly inhibitors. actives 0.01% (n = 200,000). HeLa LMNA splicing GFP/RFP minigene ratio, 48 h; active = well fitted inhibition curve with a large enough effect in the signal ratio, with a control signal flat, not every such curve was filed as active; inconclusive = small, poorly fitted or top-dose-only effect, or effect the other way, or a change in a side signal; the % refers to the signal ratio
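S3 HeLa cells stably expressing lamin A-EGFP splicing minigene plus DsRed2, 600 cells/well, 48 h compound exposure at 37C. Laser-scanning cytometry; analysed as GFP (500-530 nm)/RFP (575-640 nm) total intensity ratio; 0.5% DMSO vehicle.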
IMPase Li cell: membrane-permeable IMPase blocker, potentiated with lithium. CHO-M1 cells, IP1 TR-FRET (IP-One), carbachol + lithium. Potency, µM (titrated, usually from 59.4 µM), without a hit: at the highest dose activity, negative = IMPase inhibition, usual class: inhibitors. actives 0.35% (n = 210,000). AID 1457;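 also: IP1 builds up when IMPase is blocked and the TR-FRET signal falls; plate controls were basal vehicle for no effect and high inhibitor control for full effect; nearly all actives have a fitted effect of over 50% in size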
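CHO cells stably expressing M1 receptor (2000/well, cultured 16–30 h) treated 30 min at 37C with compound plus low lithium. Cytosolic IP1 by TR-FRET (665/620 ratio and 620 channel) after 10 min lysis; AC50 by Hill fit.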
Numbers without * were called inactive; ? = inconclusive; . = no result given; [ ] = another dose, or the depositor's remark. Shown are actives, neighbours in structure and some others; about 9% of the full set was active somewhere. Unless noted, calls follow the shape of the dose curve; as a rule, active = well fitted curve in the direction sought with a large enough effect; inconclusive = small, poorly fitted or top-dose-only effect, or another doubt; inactive = no such curve, though single readings can be large; an effect the other way counts as inactive or inconclusive. Unless noted, % is scaled to controls: 0 for no effect and ±100 for the full control effect; potency is read from the fitted curve at half-maximal effect.

SMILES	HPGD inh	ALDH1A1 block	Luc counter	LMNA splice mod	IMPase Li cell
CCOc1ccc(C(=O)CN2CCN(S(=O)(=O)c3ccc(F)cc3)CC2)cc1	-1%	20µM*	-1%	-2%	1%[38.3 µM]
O=C(NC(=S)Nc1ccc2c(c1)OCCO2)c1ccccc1F	.	?	-3%	11%[46 µM]	7%
Cc1noc(C)c1C(=O)N1CCC2(CCCN(c3ncccn3)C2)CC1	-17%	-3%	0%	.	0%
CC(O)/C=C/C1OC(=O)CC1Nc1ccc(C=O)cc1 (centres undefined)	.	0.45µM*	.	.	-6%
Nc1nc(N)nc(CCCc2nc(N)nc(N)n2)n1	-2%	3%[13.5 µM]	-2%[7.66 µM]	.	-18%
CCc1nnc(NC(=O)CSc2nc3c([nH]c4ccccc43)c(=O)n2-c2cc(C)cc(C)c2)s1	.	.	.	3%[46 µM]	.
Cc1cccc(N2CCN(C3=NC(=O)C(=C4CCCCC4)S3)CC2)c1	-6%	6.3µM*	14%	?	17%[38.3 µM]
N#Cc1c(NC(=O)/C=C/c2ccco2)sc2c1CCCC2	?	32µM*	2%	?	-3%
O=C(Nc1cccc2cccnc12)c1ccc(F)cc1	.	.	.	6%[46 µM]	.
CC(=O)Nc1cccc(C(=O)NCc2ccc3c(c2)CCN3C(C)=O)c1	.	.	.	17%[46 µM]	.
O=C(NCCCN1CCOCC1)c1cc(C(=O)C2CCCCC2)c[nH]1	.	25µM*	-1%	11%[46 µM]	-2%
COc1cc(O)oc1C=Nc1ccc(C(=O)O)cc1	.	-5%	13µM*	19%[9.22 µM]	4%
Cc1nnc(SCC(=O)N2CCN(Cc3ccccc3)CC2)s1	-3%	-10%	-3%	15%	30%[38.3 µM]
COc1ccc(C(=O)c2ccc(OC)cc2O)c(O)c1	.	7%	.	-8%	.
Cc1ccc2[nH]c(=O)c(CN(Cc3ccccc3)C(=S)NCCCN(C)C)cc2c1	.	-5%	13µM*	?	-4%
Cc1ccc(/C(C#N)=C\c2ccc(N3CCOCC3)o2)cc1	?	10µM*	-1%	?	25%
CCCc1cc(=O)[nH]c(SCc2nc3ccc([N+](=O)[O-])cc3[nH]2)n1	18µM*	-15%	-3%	?	-8%
CCCCOc1ccc(Cc2n[nH]c(=S)n2N)cc1	2.5µM*	10%	7%	?	4%
CC(=O)NC1C(=O)N=C(SCC(=O)Nc2c(C)cccc2C)NC1=O (centres undefined)	.	?	1%	.	5%
CCn1c(N)c(C(=O)NCCCOC)sc1=S	14µM*	3.2µM*	6%	-2%	-11%[38.3 µM]
C=CCNC(=O)c1c(Cl)cnn1-c1ccc(C)cc1	.	-12%	.	.	2%
CC(C)c1nc2ccc(C(=O)NCc3ccccc3Br)cc2o1	.	.	.	-7%[46 µM]	.
COc1ccc(C(=O)/C=C/c2ccc(OC)c(COc3ccccc3F)c2)cc1	-25%	2.5µM*	2%	-21%	14%
c1ccc2oc(SCc3cn4ccccc4n3)nc2c1	-20%	3.2µM*	-4%	-12%	22%[38.3 µM]
C=CCn1c(CCNC(=O)c2ccccc2F)nnc1SCC(=O)Nc1nc2ccccc2s1	3%	?	-5%	-9%	19%[38.3 µM]
SMILES	HPGD inh	ALDH1A1 block	Luc counter	LMNA splice mod	IMPase Li cell
COc1ccc(N(CC(=O)Nc2ccc3c(c2)OCCO3)S(=O)(=O)c2cccnc2)cc1	-18%	14µM*	1%	-8%	38%[38.3 µM]
N/C(=N\OC(=O)/C=C/c1ccccc1Cl)c1ccncc1	.	10µM*	1%	.	-1%
O=C(CSc1n[nH]c(-c2ccccc2F)n1)NCC(=O)Nc1ccc(F)c(F)c1F	.	?	2%	-2%[46 µM]	13%
O=C(c1ccc(Br)s1)N1CCN(c2ncccn2)CC1	-7%	0%	0%	18%	-1%[38.3 µM]
Cn1c(=O)[nH]c(=O)c2c1nc(Br)n2CCC(=O)c1ccccc1	-9%	3.5µM*	-9%	3%	-7%[38.3 µM]
CC(=O)c1c(COC(=O)c2ccccc2)nc2ccccc2[n+]1[O-]	14µM*	?	-2%	-5%	6%[38.3 µM]
Cc1ccc(NC(=O)C(NC2CCCC2)c2ccccc2)cc1Cl (centres undefined)	.	?	.	.	20%
COc1ccc(C)cc1NC(=O)C1COc2ccccc2O1 (centres undefined)	.	-10%	-1%	1%[9.22 µM]	7%
CCOc1ccc(C(=O)NCC(c2ccc3c(c2)OCO3)N2CCOCC2)cc1 (centres undefined)	.	.	.	-6%[46 µM]	.
Cc1ccc2nc(Cl)c(C#N)cc2c1	.	-7%	-1%	.	13%
Cc1nc2cnc(N(C)C)nc2n(CCC#N)c1=O	.	?	.	-6%	6%
Cc1cc(C)nc(N2CCN(c3nnnn3-c3ccccc3)CC2)n1	-6%	22µM*	-2%	-5%	62%[38.3 µM]
O=C(CSc1ccccc1)NN1C(=O)c2ccccc2C1=O	.	1%	1%	6%[46 µM]	3%
Cc1ccc(C)c(NC2=CC(=O)CC(C)(C)C2)c1C#N	-11%	13µM*	-3%	?	3%[38.3 µM]
CNC(=S)N1N=C(c2ccc(C)cc2)CC1c1cc(OC)ccc1OC (centres undefined)	.	-4%	1%	1%[46 µM]	9%
O=C(CCSCCC(=O)NCC1CCCO1)NCC1CCCO1 (centres undefined)	-4%	-7%	2%	1%	16%[38.3 µM]
COc1cccc(CC2(CO)CCCN(Cc3ccc(-c4ccco4)cc3)C2)c1 (centres undefined)	.	11µM*	.	.	11%
COc1ccc(-c2nc(-c3ccccc3)c(NC(C)C)o2)cc1	-10%	9%	-1%	.	9%
CC1CCCCN1S(=O)(=O)c1cnc(Cl)c(Br)c1 (centres undefined)	-22%	2.5µM*	-4%	13%	5%
CCc1nc(SCC(=O)N2CCC(Cc3ccccc3)CC2)c2c(=O)n(C)c(=O)n(C)c2n1	-10%	1%	2%	-13%	-32%[38.3 µM]
COc1ccc(NCc2nnc(SCC(=O)c3ccc(OC)cc3)n2C)cc1	-21%	6.3µM*	-1%	1%	45%[38.3 µM]
Cn1c(N)c(C(=O)NCc2ccccc2Cl)sc1=S	-15%	?	1%	-14%	18%[38.3 µM]
O=c1[nH]c(=O)n(Cc2ccccc2)c2nc(-c3ccco3)cc(C(F)(F)F)c12	?	?	-4%	?	9%[38.3 µM]
COc1cc(SC)ccc1C(=O)OCC(=O)NC1CCCCC1	.	-9%	0%	18%[46 µM]	-4%
CC1=C(C(=O)Nc2ccccc2C)C(c2cccs2)NC(=S)N1 (centres undefined)	-14%	13µM*	0%	-13%	-4%
SMILES	HPGD inh	ALDH1A1 block	Luc counter	LMNA splice mod	IMPase Li cell
CN(c1ccccc1)c1nc2ccsc2c(=O)s1	28µM*	-16%	-2%	6%	16%[38.3 µM]
Cc1ccc(SCCC(=O)N2CCC(C(N)=O)CC2)cc1	.	-14%	.	4%	.
C=CCn1c(N)c(C(=O)NCC2CCCO2)sc1=S (centres undefined)	-7%	4%	0%	6%	23%[38.3 µM]
COc1ccc2nc(N=NC3=C(O)CC(C)(C)CC3=O)sc2c1	.	?	-7%	.	7%
CCN(CC)S(=O)(=O)c1ccc2c(c1)N(CC(=O)NCCc1ccc(OC)c(OC)c1)C(=O)CO2	.	.	.	1%[46 µM]	.
COc1ccc2c(c1)nc(SCC(=O)c1ccc(Br)s1)n2C	?	28µM*	-8%	-2%	-13%[38.3 µM]
